One test relates to CRL-7250. The test can be described thus: Cytotoxic Profiling of Annotated Libraries Using Quantitative High-Throughput Screening (AID 1296008). For max response: % is set by controls: 0 for no effect and ±100 for the full control effect. Note: nearly all actives have a fitted effect of over 60% in size. The note with it: Five cell lines viability, CellTiter-Glo ATP luminescence, 48-72 h; max response: stronger effect = lower value. Put shortly: (§1)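 Cells exposed to compounds for 48 or 72 hr at 37 degrees Celsius. Viability read as ATP-coupled luminescence with CellTiter-Glo after 10 min at room temperature.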

In test [1] the test system is HaCat. The test is described as above. The note with it: Five cell lines viability, CellTiter-Glo ATP luminescence, 48-72 h; max response: stronger effect = lower value. Put shortly:
as §1

A further test relates to KB-3-1. Described as above. The note with it: Five cell lines viability, CellTiter-Glo ATP luminescence, 48-72 h; max response: stronger effect = lower value. Put shortly:
as §1

Test [2] deals with NIH3T3. The test is described as above. The note with it: Five cell lines viability, CellTiter-Glo ATP luminescence, 48-72 h; max response: stronger effect = lower value. Put shortly:
as §1

The subject of test [3] is HACAT. The test can be described thus: qHTS assay to identify novel small-molecules to repurpose for Merkel cell carcinoma treatment (AID 1296009). Note: nearly all actives have a fitted effect of over 60% in size. The note with it: MCC and control cell lines, CellTiter-Glo viability, 72 h; at 44.8 µM (top of the series) unless noted. Put shortly:
(§2)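 Cells were treated for 72 hr at 37 degree celsius with compounds in 8- or 11-point dose response. Viability was read by CellTiter-Glo luminescence, normalized to no-cell (cytotoxicity) and DMSO controls.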

Another test has as its system C33A. The test can be described thus: Primary qHTS to identify gynecologic anti-cancer compounds using libraries of approved drugs and bioactive compounds (AID 1345084). Note: nearly all actives have a fitted effect of over 55% in size. Note: potency is the fitted concentration of half-maximal effect. The note with it: Gynecologic cancer cell panel viability, ATPlite luminescence, 48 h; series mostly up to 57.5 µM. Put shortly:
(§3)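 Cells, 1,000 per well, plated 16 h, then exposed 48 h at 37 C to compounds. Viability by ATPlite luminescence after 15 min at room temperature.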

The subject of another test is CAOV3. Described as above. The note with it: Gynecologic cancer cell panel viability, ATPlite luminescence, 48 h; series mostly up to 57.5 µM. Summed up: as §3
A further test has as its system CASKI. The test is described as above. The note with it: Gynecologic cancer cell panel viability, ATPlite luminescence, 48 h; series mostly up to 57.5 µM. Summed up:
as §3

The test system of the next test is Es-2. Described as above. The note with it: Gynecologic cancer cell panel viability, ATPlite luminescence, 48 h; series mostly up to 57.5 µM. Summed up: as §3
Another test deals with HeLa. Described as above. The note with it: Gynecologic cancer cell panel viability, ATPlite luminescence, 48 h; series mostly up to 57.5 µM. Summed up: as §3
For the next test, the system named is Hek293T. The description is as above. The note with it: Gynecologic cancer cell panel viability, ATPlite luminescence, 48 h, control line for the selectivity index; series mostly up to 57.5 µM. Summed up: as §3
For the next test, the system named is JEG-3. Described as above. The note with it: Gynecologic cancer cell panel viability, ATPlite luminescence, 48 h; series mostly up to 57.5 µM. Put shortly:
as §3

For the next test, the system named is OV90. The description is as above. The note with it: Gynecologic cancer cell panel viability, ATPlite luminescence, 48 h; series mostly up to 57.5 µM. Put shortly: as §3
In the next test the test system is PA-1. Described as above. The note with it: Gynecologic cancer cell panel viability, ATPlite luminescence, 48 h; series mostly up to 57.5 µM. Summed up:
as §3

Test [4] deals with NIH3T3. As to the kind of experiment: qHTS assay to identify novel small-molecules to repurpose for Merkel cell carcinoma treatment (AID 1296009). Note: nearly all actives have a fitted effect of over 60% in size. The note with it: MCC and control cell lines, CellTiter-Glo viability, 72 h; series mostly up to 44.8 µM. Summed up:
as §2

Molecules are shown by their SMILES. Results filed as inconclusive are left out. Unmarked numbers belong to inactive results. Calls of active or inactive are those of the source. Calls come from the whole dose curve; as a rule, active = well fitted curve in the direction sought with a large enough effect; inconclusive = small, poorly fitted or top-dose-only effect, or another doubt; inactive = no such curve, though single readings can be large; an effect the other way counts as inactive or inconclusive.

With `Cc1ccc(-c2ncc[nH]2)cc1NC(=O)c1ccc(OCc2ccccn2)cc1`, the max response is -5.69% with CRL-7250, -1.78% in the test with KB-3-1 and -1.84% in the test on NIH3T3 [2]. The outcome with HaCat [1] and with HACAT [3] was inactive. Besides, the Potency entry with C33A, in the test on CAOV3, with CASKI, in the test with Es-2, with HeLa and in the test on Hek293T was “inactive” in each case. For the same molecule, the Potency entry in the test with JEG-3, with OV90 and with PA-1 was “inactive” in each case.

For the molecule `COC(=O)C(Cc1ccc(OCCn2c(=O)sc3cc(C(=O)c4ccccc4)ccc32)cc1)C(=O)OC`, the max response was -17% with CRL-7250, 0.264% in the test with KB-3-1 and 2.75% in the test on NIH3T3 [2]. The molecule was called inactive with HaCat [1] and with HACAT [3]. Further, the Potency entry in the test with C33A, in the test on CAOV3, with CASKI, in the test with Es-2, with HeLa and in the test on Hek293T was “inactive” throughout. For the same molecule, the Potency entry in the test with JEG-3, with OV90 and in the test with PA-1 was “inactive” throughout.

For the molecule `O=C(c1cc(Cc2n[nH]c(=O)c3ccccc23)ccc1F)N1CCCNCC1`, the max response is 0.306% in the test with CRL-7250 and 0.0332% in the test on NIH3T3 [2]. For the same molecule, the outcome in the test with HaCat [1], in the test on KB-3-1 and in the test with HACAT [3] was inactive. The Potency entry in the test with C33A, with CAOV3, in the test on CASKI, in the test with Es-2, in the test with HeLa and with Hek293T was “inactive” in each case. Besides, the Potency entry in the test with JEG-3, with OV90 and with PA-1 was “inactive” throughout.

As for `C=C1C(=O)O[C@@H]2/C=C(\CO)CC/C=C(\CO)[C@H](OC(C)=O)C(OC(=O)C(C)CC)C12` (stereo partly specified), the max response in the test on CRL-7250 was -5.38%; in the test on NIH3T3 [2] it was -1.91%. In addition, the molecule was classed as inactive in the test on HaCat [1] and in the test with KB-3-1. Also, the outcome in the test with HACAT [3] is “inactive [at 17.4 µM]”. Besides, the Potency result in the test with C33A, in the test with CAOV3, with CASKI, in the test with Es-2, in the test on HeLa and in the test with Hek293T was “inactive” in each case. Besides, the Potency entry in the test with JEG-3, in the test with OV90 and in the test with PA-1 was “inactive” each time.

Turning to `O=C(NC[C@H]1CN(c2ccc(N3CCOCC3=O)cc2)C(=O)O1)c1ccc(Cl)s1`, the max response is 0.206% with CRL-7250, -11.5% in the test with KB-3-1 and -0.938% in the test on NIH3T3 [2]. Moreover, the result in the test on HaCat [1] and with HACAT [3] was inactive. Moreover, the Potency entry in the test with C33A, with CAOV3, with CASKI, in the test with Es-2, with HeLa and in the test with Hek293T was “inactive” in each case. The Potency result with JEG-3, with OV90 and with PA-1 was “inactive” in each case.

In the case of `O=S(=O)(N[C@H]1CCCC[C@@H]1N1CCOCC1)c1ccc(Cl)cc1`, the max response in the test on CRL-7250 is -16%; in the test with KB-3-1 it was 1.51%. The molecule was classed as inactive in the test with HaCat [1], with NIH3T3 [2] and in the test on HACAT [3]. Further, the Potency entry in the test on NIH3T3 [4], in the test on C33A, in the test with CAOV3, in the test on CASKI, in the test with Es-2 and with HeLa was “inactive” throughout. Moreover, the Potency result in the test with Hek293T, in the test on JEG-3 and with PA-1 was “inactive” throughout.

For `O=C(Nc1ccc(N(Cc2ccsc2)C(=O)Cn2nnc3ccccc32)cc1)C1CC1`, the values for the max response with CRL-7250, in the test on KB-3-1 and with NIH3T3 [2] were -5.74%, 6.41% and 4.89%, respectively. The result with HaCat [1] and in the test on HACAT [3] was inactive. Besides, the Potency entry in the test on C33A, with CAOV3, in the test on CASKI, in the test with Es-2, in the test on HeLa and with Hek293T was “inactive” each time. Besides, the Potency result in the test with JEG-3 and in the test on OV90 was “inactive” in each case.

For `COc1cc2nc(N3CCN(C(=O)COc4c(OC)cccc4C(C)C)CC3)nc(N)c2cc1OC`, the max response is 1.78% in the test on CRL-7250 and 8.96% with KB-3-1. For the same molecule, the result in the test on HaCat [1], with NIH3T3 [2] and in the test with HACAT [3] was inactive. Moreover, the Potency entry in the test on NIH3T3 [4], in the test with C33A, with CASKI, in the test with Es-2, in the test on HeLa and in the test on Hek293T was “inactive” each time. For the same molecule, the Potency result in the test on JEG-3, with OV90 and in the test with PA-1 was “inactive” each time.

As for `CC(=O)c1c(C)cc2cccc(O)c2c1O[C@@H]1O[C@H](CO)[C@@H](O)[C@H](O)[C@H]1O`, the results for the max response in the test with CRL-7250 and with NIH3T3 [2] were -1.95% and -3.48%, respectively. Moreover, the call in the test on HaCat [1], with KB-3-1 and with HACAT [3] was inactive. Moreover, the Potency entry in the test on C33A, in the test with CAOV3, with CASKI, with Es-2, in the test with HeLa and in the test on Hek293T was “inactive” in each case. The Potency result with JEG-3 and in the test with OV90 was “inactive” in each case.

`O=C(Nc1ccn(Cc2ccc(O)cc2C(F)(F)F)n1)c1c(F)cccc1F`: the max response with CRL-7250 was -7.76%; in the test on KB-3-1 it was -23.9%. The molecule was classed as inactive with HaCat [1], in the test on NIH3T3 [2] and in the test on HACAT [3]. Also, the Potency entry in the test on NIH3T3 [4], in the test on C33A, with CAOV3, in the test with CASKI, in the test on Es-2 and in the test on Hek293T was “inactive” throughout. In addition, the Potency result in the test on JEG-3, in the test with OV90 and with PA-1 was “inactive” throughout.

Consider `CCc1ccc(-c2nc(CSCC(=O)NCCc3ccccc3)c(C)o2)cc1`, for which the max response in the test with CRL-7250 was 2.64%; with KB-3-1, -10.3%; in the test with NIH3T3 [2] it was -12.1%. The outcome with HaCat [1] and in the test on HACAT [3] was inactive. Further, the Potency entry with C33A, in the test on CAOV3, with CASKI, in the test on Es-2, in the test on HeLa and in the test with Hek293T was “inactive” in each case. Moreover, the Potency result with JEG-3, with OV90 and with PA-1 was “inactive” in each case.

As for `CC(=O)c1ccc2c(c1)[C@H](NC(=O)c1ccc(F)c(Cl)c1)[C@H](O)C(C)(C)O2`, the max response in the test on CRL-7250 is -9.32%; in the test with KB-3-1, 2.28%. Further, the outcome with HaCat [1], in the test with NIH3T3 [2] and with HACAT [3] was inactive. For the same molecule, the Potency entry in the test with NIH3T3 [4], in the test with C33A, with CASKI, in the test on Es-2, in the test with HeLa and in the test with Hek293T was “inactive” each time. Moreover, the Potency result with JEG-3, in the test with OV90 and in the test with PA-1 was “inactive” each time.

On to `NC(=O)c1cccc2[nH]c(-c3ccc(C4CCCN4)cc3F)nc12` (stereo unspecified), for which the molecule was classed as inactive with CRL-7250, in the test with HaCat [1], in the test with KB-3-1, in the test on NIH3T3 [2] and in the test with HACAT [3]. In addition, the Potency result with NIH3T3 [4] is “inactive”. Moreover, the Potency was 17.8 µM (active) in the test on C33A; 10 µM (active) with CAOV3; 15.8 µM (active) in the test on Es-2; 12.6 µM (active) with Hek293T; 11.2 µM (active) in the test on JEG-3.

`Cc1cc2c(N3CCCC3)nc(N3CCCC3)nc2n1C`: the results for the max response with CRL-7250, with KB-3-1 and with NIH3T3 [2] were 1.58%, -0.182% and -2.11%, respectively. The molecule was classed as inactive in the test with HaCat [1] and in the test on HACAT [3]. For the same molecule, the Potency entry in the test on C33A, with CAOV3, with CASKI, in the test on Es-2, in the test with HeLa and in the test with Hek293T was “inactive” in each case. Besides, the Potency result in the test on JEG-3, with OV90 and with PA-1 was “inactive” in each case.
